Screens (PubChem)
mHTT CaM bind – disrupts binding of mutant huntingtin to calmodulin; P42858; AlphaScreen His-mHTT/GST-CaM binding, luminescence; inhibition, % at 15 µM; 190,000 tested, 3.6% active; AID 1671202;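 also: 0% = both proteins with DMSO and 100% = one protein alone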
Target sequence (P42858 whole entry, looked up, stated change not applied): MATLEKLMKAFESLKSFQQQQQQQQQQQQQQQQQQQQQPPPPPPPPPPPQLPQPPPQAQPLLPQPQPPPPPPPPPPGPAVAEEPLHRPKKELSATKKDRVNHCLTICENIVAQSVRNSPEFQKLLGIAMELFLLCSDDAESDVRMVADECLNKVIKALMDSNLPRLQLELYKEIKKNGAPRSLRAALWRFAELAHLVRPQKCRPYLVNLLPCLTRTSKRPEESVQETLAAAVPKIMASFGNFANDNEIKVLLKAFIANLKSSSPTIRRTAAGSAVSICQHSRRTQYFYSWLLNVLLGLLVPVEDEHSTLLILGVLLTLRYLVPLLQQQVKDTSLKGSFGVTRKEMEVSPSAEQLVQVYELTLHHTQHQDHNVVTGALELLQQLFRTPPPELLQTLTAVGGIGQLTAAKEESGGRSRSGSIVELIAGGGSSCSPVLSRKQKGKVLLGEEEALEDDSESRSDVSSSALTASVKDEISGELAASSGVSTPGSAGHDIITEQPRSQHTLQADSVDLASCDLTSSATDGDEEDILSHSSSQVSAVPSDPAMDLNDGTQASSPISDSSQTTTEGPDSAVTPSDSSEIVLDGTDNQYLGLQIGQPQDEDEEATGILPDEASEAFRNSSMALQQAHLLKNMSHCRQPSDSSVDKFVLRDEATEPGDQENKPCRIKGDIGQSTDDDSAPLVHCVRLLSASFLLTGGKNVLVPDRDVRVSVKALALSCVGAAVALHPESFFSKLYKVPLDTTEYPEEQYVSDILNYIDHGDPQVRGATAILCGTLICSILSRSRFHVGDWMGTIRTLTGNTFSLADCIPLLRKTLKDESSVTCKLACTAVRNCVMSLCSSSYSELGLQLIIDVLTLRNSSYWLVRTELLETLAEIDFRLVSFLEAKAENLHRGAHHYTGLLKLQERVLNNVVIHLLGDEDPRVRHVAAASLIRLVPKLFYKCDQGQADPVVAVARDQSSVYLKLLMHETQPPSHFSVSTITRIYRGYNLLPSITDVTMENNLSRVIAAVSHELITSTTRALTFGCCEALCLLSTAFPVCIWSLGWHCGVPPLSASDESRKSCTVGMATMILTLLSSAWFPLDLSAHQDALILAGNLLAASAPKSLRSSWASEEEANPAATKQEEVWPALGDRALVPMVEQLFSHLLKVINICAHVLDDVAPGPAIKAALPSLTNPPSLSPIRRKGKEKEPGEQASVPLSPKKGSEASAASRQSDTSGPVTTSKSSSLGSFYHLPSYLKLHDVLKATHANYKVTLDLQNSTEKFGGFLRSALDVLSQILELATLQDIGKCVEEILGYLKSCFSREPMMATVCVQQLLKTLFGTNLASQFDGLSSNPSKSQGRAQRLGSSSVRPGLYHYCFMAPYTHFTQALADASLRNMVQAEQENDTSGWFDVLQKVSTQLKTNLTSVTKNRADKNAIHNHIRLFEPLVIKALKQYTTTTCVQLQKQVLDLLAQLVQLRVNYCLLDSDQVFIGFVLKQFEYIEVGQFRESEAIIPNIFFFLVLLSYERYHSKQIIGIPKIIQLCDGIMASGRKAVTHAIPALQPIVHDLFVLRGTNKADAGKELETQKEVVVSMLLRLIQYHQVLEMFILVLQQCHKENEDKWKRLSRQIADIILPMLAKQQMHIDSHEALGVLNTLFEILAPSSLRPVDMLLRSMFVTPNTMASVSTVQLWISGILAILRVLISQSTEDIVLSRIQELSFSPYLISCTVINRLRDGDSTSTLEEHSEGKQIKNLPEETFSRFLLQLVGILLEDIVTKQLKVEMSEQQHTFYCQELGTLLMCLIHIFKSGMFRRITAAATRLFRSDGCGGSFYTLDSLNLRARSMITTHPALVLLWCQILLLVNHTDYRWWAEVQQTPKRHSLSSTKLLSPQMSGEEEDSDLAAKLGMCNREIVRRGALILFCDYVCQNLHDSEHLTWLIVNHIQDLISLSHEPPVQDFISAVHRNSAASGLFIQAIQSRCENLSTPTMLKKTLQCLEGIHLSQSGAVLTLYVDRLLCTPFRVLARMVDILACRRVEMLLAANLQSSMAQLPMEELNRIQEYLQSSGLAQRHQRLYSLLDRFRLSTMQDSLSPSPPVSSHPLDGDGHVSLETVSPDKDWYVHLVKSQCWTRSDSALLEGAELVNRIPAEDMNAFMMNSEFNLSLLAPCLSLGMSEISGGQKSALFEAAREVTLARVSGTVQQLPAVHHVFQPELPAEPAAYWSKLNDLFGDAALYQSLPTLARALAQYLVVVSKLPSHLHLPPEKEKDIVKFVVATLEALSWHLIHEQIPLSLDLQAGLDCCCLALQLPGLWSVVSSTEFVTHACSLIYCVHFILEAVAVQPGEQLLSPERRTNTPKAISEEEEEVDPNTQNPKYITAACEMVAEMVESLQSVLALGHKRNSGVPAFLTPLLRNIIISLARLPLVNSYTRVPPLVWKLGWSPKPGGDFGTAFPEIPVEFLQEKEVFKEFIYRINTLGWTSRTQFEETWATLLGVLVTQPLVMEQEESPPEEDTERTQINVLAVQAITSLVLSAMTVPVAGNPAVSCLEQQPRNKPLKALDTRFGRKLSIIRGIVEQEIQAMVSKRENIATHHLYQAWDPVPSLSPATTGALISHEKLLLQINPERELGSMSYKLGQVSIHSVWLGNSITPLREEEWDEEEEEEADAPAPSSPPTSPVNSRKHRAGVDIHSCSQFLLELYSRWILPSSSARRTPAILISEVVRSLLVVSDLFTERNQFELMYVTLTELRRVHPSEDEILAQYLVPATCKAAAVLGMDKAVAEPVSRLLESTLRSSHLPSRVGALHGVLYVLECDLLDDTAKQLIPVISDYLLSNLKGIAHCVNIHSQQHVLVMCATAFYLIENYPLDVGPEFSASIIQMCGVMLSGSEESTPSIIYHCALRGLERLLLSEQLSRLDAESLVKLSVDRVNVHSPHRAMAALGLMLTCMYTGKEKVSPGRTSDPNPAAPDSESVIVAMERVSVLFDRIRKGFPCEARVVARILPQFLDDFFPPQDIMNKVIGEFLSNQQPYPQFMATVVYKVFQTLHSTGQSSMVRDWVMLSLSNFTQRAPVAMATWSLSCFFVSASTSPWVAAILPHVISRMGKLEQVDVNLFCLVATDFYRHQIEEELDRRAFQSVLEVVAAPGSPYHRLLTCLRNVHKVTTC
Pf apPOL inh – Pf-apPOL DNA polymerase inhibition. Recombinant Pf-apPOL, molecular beacon fluorescence, 1.5 h. inhibition, % at 10 µM. 210,000 tested, 0.25% active. AID 1794808
* hit, by the source's call; i = inactive; nt = no result shown. The list is not random: actives were taken first. Their share in the collection is about 3.6%. Rule as the data show it: active = inhibition above about 50%; inactive = the rest.

SMILES | mHTT CaM bind | Pf apPOL inh
CCCCNC(=O)CCC1N=C2c3ccccc3N=C(SCC(=O)c3ccccc3)N2C1=O (configuration not stated) | 11 | -4
CC(Nc1ccc(Cl)cc1N)c1ccccc1 (configuration not stated) | 98* | -4
Cc1ccc2nc3c(cc(C(=O)NCc4ccco4)c(=N)n3Cc3ccco3)c(=O)n2c1 | 66* | -5
O=C(C(Cc1ccccc1)N1C(=O)c2ccccc2C1=O)N1CCN(CCO)CC1 (configuration not stated) | 5 | -7
Cn1cccc1C1CC(c2ccc(F)cc2)=NN1C(=O)CN1CCCCC1 (configuration not stated) | 70* | -4
CC(C)n1c(Br)nc2c1c(=O)n(C)c(=O)n2C | -5 | 4
Cc1ccc(C(C)C)c(OCC(=O)NC2=NCCS2)c1 | -2 | -6
CN(Cc1ccccc1)C(=O)c1ccc([N+](=O)[O-])cc1 | 2 | 1
COc1ccc(NC(=O)/C=C/c2ccc(Cl)cc2)cc1 | nt | -9
CCOc1nn(CC)cc1C(=O)N1CCN(c2cccc(Cl)c2)CC1 | 91* | -12
CCCC1c2cccn2CCN1C(=O)Nc1cccc(C(F)(F)F)c1 (configuration not stated) | 55* | -4
COc1ccc(C(=O)Nc2c3c(nn2C(C)(C)C)CSC3)cc1 | 23 | -2
C=CCNCCOc1ccc(Br)cc1C | 54* | -2
Cc1noc(-c2nn(C)c3c2CN(C(=O)c2cc4c(s2)CCCC4)CC3)n1 | 0 | 2
Nc1ncnc(SC2=NCCS2)c1[N+](=O)[O-] | 59* | 0
O=S(=O)(Nc1ccc(Cl)cc1Cl)c1ccc(F)cc1 | -6 | -3
Cc1cccc(NCN2C(=O)S/C(=C\c3ccccc3F)C2=O)c1 | 54* | -4
CN1C(=O)CCC2(CNC(=O)COc3ccccc3)CCCC12 (configuration not stated) | 0 | -5
COc1ccc(-c2nnc(NC(=O)c3ccc(S(=O)(=O)N(C)C)cc3)o2)cc1 | 30 | -1
c1ccc(C2=NN3C(C2)c2ccccc2OC3c2cccnc2)cc1 (configuration not stated) | 39 | -3
FC(F)(F)c1ccc(/C=N/n2c(-c3ccncc3)n[nH]c2=S)cc1 | i | nt
Cc1c(C(=O)O)sc2ncn(CC(=O)Nc3cccc(C(F)(F)F)c3)c(=O)c12 | 3 | -1
Cc1ccccc1C(=O)Nc1cccn2nc(C3CC3)nc12 | 17 | -24
COc1cc(C=Nc2ccc(N=Cc3ccc(O)c(OC)c3)c([N+](=O)[O-])c2)ccc1O | 26 | -6
CC1=C(C#N)C(=O)N(CCO)C(=O)/C1=C\c1ccc(-c2cc(Cl)ccc2Cl)o1 | 37 | -3
SMILES | mHTT CaM bind | Pf apPOL inh
CC(=O)c1ccc(N2C(=O)C3CCC(C)(C2=O)C3(C)C)cc1 (configuration not stated) | 4 | -29
Cc1ccc(-c2n[nH]c3c2CN(C(=O)NCc2ccco2)CC3)cc1 | 64* | -1
O=C1c2ccc([N+](=O)[O-])cc2C(=O)N1CNc1ccc(F)cc1 | -1 | -4
Cc1nn(CCc2nn[nH]n2)c(C)c1Cl | 3 | nt
O=C(Nc1csc(C(F)(F)F)c1-c1ccccc1)c1ccco1 | nt | -5
Cc1cc(NC(=O)CSc2nnc(C3COc4ccccc4O3)o2)no1 (configuration not stated) | 72* | 5
Cn1ncc(N2CCCC(C(=O)NCCCc3ccccc3)C2)cc1=O (configuration not stated) | -4 | -6
Cc1c(S(=O)(=O)N2CCN(C)c3ccccc32)cnn1C(F)F | 4 | -2
O=C1C(=Cc2ccc3c(c2)OCO3)Oc2c1ccc1c2CN(Cc2ccccn2)CO1 | 100* | -38
CCc1[nH]c2ccccc2c1C | 50* | -11
CN(C)CCNC(=O)C1CCN(c2nc3ccc(-c4ccsc4)nc3s2)CC1 | 66* | 4
CCN(c1ccc(C)c(C)c1)S(=O)(=O)c1cc(Br)cc2c1N(C(=O)C1CC1)CC2 | -2 | 0
COc1ccccc1N1CCN(C(=O)c2ccccc2Cl)C(C)C1=O (configuration not stated) | -7 | -1
COc1ccc(C(C(=O)Nc2ccc3c(c2)OCO3)N(C)C(=O)CNC(C)=O)cc1 (configuration not stated) | 2 | -4
O=C(Cc1ccccc1)Nc1ccc(S(=O)(=O)N2CCc3ccccc32)cc1 | 4 | -3
Cc1coc2cc3oc(=O)c4ccccc4c3cc12 | -1 | 1
O=C1OC(c2cccc([N+](=O)[O-])c2)=N/C1=C\c1cccc(Cl)c1 | 26 | 2
CN(C)c1ccc(/C=C/CN2CCN(Cc3ccccc3)CC2)cc1 | 56* | 1
O=c1[nH]c2c(s1)C1c3ccccc3OC3CCCC(S2)C31 (configuration not stated) | 52* | -52
CC1(C)CC(=O)C2=C(C1)Nc1ccccc1NC2c1ccc(Cl)c(Cl)c1 (configuration not stated) | 66* | 0
Cc1cccc2oc(-c3cc(N=Cc4cc([N+](=O)[O-])cc([N+](=O)[O-])c4O)ccc3O)nc12 | 28 | 1
COc1ccc(CN2CCN(c3ncnc4sc5c(c34)CCCC5)CC2)cc1 | 28 | -4
COc1ccc(S(=O)(=O)N2CCCC2C(=O)Nc2nnc(-c3cc(C)nn3C)o2)cc1 (configuration not stated) | 17 | 6
CC(C)c1nc(CN2CCCc3ccccc32)cc(=O)[nH]1 | 33 | 0
COC(CNC(=O)C(=O)Nc1nnc(C(F)(F)F)s1)OC | nt | 8
SMILES | mHTT CaM bind | Pf apPOL inh
CCC1CCCCN1C(=O)c1nn(-c2ccc(OC)cc2)c(=O)c2ccccc12 (configuration not stated) | 5 | -7
O=c1/c(=C/c2ccccc2O)sc2n1CN(c1ccc(F)cc1)CN=2 | 36 | -1
O=C1NC(c2cccc(F)c2)Nc2sc3c(c21)CCC3 (configuration not stated) | 13 | 2
O=C(NCCc1ccccc1)C(=O)NCc1ccc(F)cc1F | -14 | -3
O=C(CCN1C(=O)c2ccccc2C1=O)Nc1ccc(Br)cn1 | -5 | -7
Cc1cc(Cl)ccc1OCC(O)CN1CCN(c2ccccc2)CC1 (configuration not stated) | 93* | -4
COc1cccc(C(=O)Nc2c3c(nn2-c2ccccc2C)CSC3)c1 | 41 | -3
NC(=O)c1ccccc1NC(=O)CSCc1cccc(Cl)c1 | -5 | -5
O=C(Cn1ccc2sccc2c1=O)Nc1ccccc1Cl | -4 | -5
O=C1C(=O)N(c2ccccc2)C(c2ccc([N+](=O)[O-])cc2)C1=C(O)c1ccccc1 (configuration not stated) | 36 | 6
CC(C)C[C@H](CO)N(Cc1ccccc1)S(=O)(=O)N(Cc1ccccc1)[C@@H](CO)CC(C)C | 75* | -5
Cc1cccc(NC(=O)C2(S(=O)(=O)c3ccc(Cl)cc3)CC2)c1 | -18 | 2
